The record followed here is ChEMBL document CHEMBL4513146, “CO-ADD screening of Karazin Kharkiv National University (Ukraine) compounds”.

Results with a measured potency or affinity are listed apart.

One assay has as its system Staphylococcus aureus. As to conditions: Concentration 32 ug.mL-1;; ASSAY_TEST Inhibition of Bacterial Growth; detection method Absorption (OD600); MEDIA CAMHB; plate type 384well; NBS; CORNING #3640; time 18 hr.
As for `COc1ccc(-c2cc3c4nn(CC(=O)Nc5ccc(OC)c(OC)c5)c(=O)n4ccn3n2)cc1`, the Inhibition (in general, the change of the read-out against control, counted positive when it falls) is on record as 2.65%.
For `COC(=O)c1ccc(NC(=O)Cn2nc3c4sc(N5CCCC5)nc4ncn3c2=O)cc1`, the Inhibition is -12.82%.
On the same count and under the same terms, as for `COc1ccc(NC(=O)Cn2nc3nc(Nc4ccc(F)cc4)ccn3c2=O)cc1Cl`, the figure is 5.78%.
On to `Cc1ccccc1CN(c1ccc(Cl)cc1)S(=O)(=O)c1cccn2c(C)nnc12`, for which the Inhibition is given as 11.54%.
As to `CCCn1c(=O)c2sccc2n2c(=O)n(Cc3ccc(Cl)cc3)nc12`, the Inhibition is recorded as 1.51%.
As for `Cc1cccc(Oc2nccn3c(=O)n(CC(=O)N4CCN(c5ccc(F)cc5)CC4)nc23)c1C`, the Inhibition turned out to be 3.93%.
With `CCc1ccc(NC(=O)Cn2nc3c(Sc4ccccc4)nccn3c2=O)cc1`, the Inhibition is 6.66%.
As to `O=C(Cn1nc2c(SC3CCCCC3)nccn2c1=O)Nc1ccc(Cl)cc1F`, the Inhibition is on record as 4.94%.
Take `Cc1nnc2ccc(S(=O)(=O)N(Cc3cccc(F)c3)c3ccc(F)c(F)c3)cn12`: the Inhibition is 0.15%.
Regarding `CCOC(=O)c1ccc(NC(=O)Cn2nc3c(N4CCOCC4)nccn3c2=O)cc1`, the Inhibition is reported as 2.06%.
The same measure, in the same setting: in the case of `COc1ccc(CN(c2ccc(F)cc2)S(=O)(=O)c2cccn3cnnc23)cc1F` it was 11.25%; in that of `CCOc1ccc(-n2ccn3c(SCC(=O)Nc4ccccc4C(F)(F)F)nnc3c2=O)cc1`, 16.73%; in that of `Cc1ccc(Oc2nccn3c(=O)n(CC(=O)N4CCN(c5ccccc5F)CC4)nc23)cc1`, 10.22%.
As for `Cc1ccc(Oc2nccn3c(=O)n(CC(=O)Nc4cccc(Cl)c4)nc23)cc1`, the Inhibition is listed as -3.9%.
Same read-out and setting: in the case of `O=C(Cn1nc2c3c4c(sc3ncn2c1=O)CCCC4)N1CCc2ccccc2C1` it was 0.97%.
Same read-out and setting: as for `Cc1ccc(NC(=O)Cn2nc3c(N4CCCC4)nccn3c2=O)cc1Cl`, the figure is 3.49%.
The same measure, in the same setting: as for `O=C(Cn1nc2nc(Nc3ccc(F)cc3)ccn2c1=O)NCC1CCCO1` (centres undefined), the figure is 2.52%; as for `Cc1ccccc1N1CCN(c2nccn3c(=O)n(CC(=O)Nc4cccc(C(C)C)c4)nc23)CC1`, 14.78%.
With `CCOc1ccccc1CNC(=O)CCc1nnc2ccc(-c3ccccc3)nn12`, the Inhibition amounted to 9.42%.
For `CC(C)(C)OC(=O)CN(c1ccc2c(c1)OCCO2)S(=O)(=O)c1ccc2nncn2c1`, the Inhibition is 6.06%.
As for `O=C(CCc1nnc2c(N3CCCCC3)nc3ccccc3n12)NCc1ccc(Br)cc1`, the Inhibition amounted to 2.96%.
As for `CCc1ccccc1NC(=O)CSc1nnc2c(=O)n(-c3ccccc3)ccn12`, the Inhibition is recorded as 10.95%.
Consider `CCc1ccccc1Sc1nccn2c(=O)n(CC(=O)Nc3c(C)cccc3C)nc12`, for which the Inhibition is recorded as 13.44%.
Still for that read-out and setting: as for `Cc1ccc(-c2cc3c4nnc(SCC(=O)Nc5ccccc5Br)n4ccn3n2)cc1`, the figure is 1.85%.
For `COc1ccc(C)cc1NC(=O)Cn1nc2cc(C)nc(Nc3ccc(F)cc3)n2c1=O`, the Inhibition is recorded as -14.69%.

The test system of the next assay is Escherichia coli. The conditions noted are these: Concentration 32 ug.mL-1;; ASSAY_TEST Inhibition of Bacterial Growth; detection method Absorption (OD600); MEDIA CAMHB; plate type 384well; NBS; CORNING #3640; time 18 hr.
Regarding `O=C(Cn1nc2ccc(-c3ccccc3)nn2c1=O)N1CCN(c2ccc(F)cc2)CC1`, the Inhibition is on record as -0.36%.
Consider `Cc1ccc(-n2ccn3c(SCC(=O)Nc4ccc5c(c4)OCCO5)nnc3c2=O)cc1C`, for which the Inhibition is reported as -5.98%.
Turning to `CCc1nnc2c(S(=O)(=O)N(Cc3cc(F)cc(F)c3)c3ccc(C)cc3)cccn12`, the Inhibition was -5.17%.
Turning to `Cc1[nH]c2ccccc2c1C(=O)CSc1nnc2c(=O)n(-c3ccc(F)c(F)c3)ccn12`, the Inhibition is -2.33%.
Take `CCOc1ccccc1NC(=O)Cn1c(=O)c2nnc(C(C)C)n2c2ccccc21`: the Inhibition is given as 5%.
On the same count and under the same terms, as for `Cc1ccc(N(Cc2ccccc2)S(=O)(=O)c2ccc3nncn3c2)cc1F`, the figure is -9.13%; as for `CSc1ccc(CNC(=O)Cn2nc3c(Oc4cccc(C)c4C)nccn3c2=O)cc1`, 2.94%; as for `Cc1ccc(NC(=O)Cn2nc3c(Sc4ccccc4)nccn3c2=O)c(Br)c1`, -14.81%.
For the molecule `CCC(C)NC(=O)Cn1nc2ccc(SCc3ccc(Cl)cc3)nn2c1=O` (centres undefined), the Inhibition is -1.43%.
Regarding `COc1ccc(NC(=O)Cn2c(=O)c3nnc(C)n3c3ccccc32)cc1Cl`, the Inhibition came out at 3.26%.
On the same count and under the same terms, as for `CCc1ccccc1NC(=O)Cn1nc2n(C)c(=O)c3c(c(-c4ccccc4)cn3C)n2c1=O`, the figure is -11.71%; as for `COc1ccc(NC(=O)Cn2c(=O)c3nnc(C(C)C)n3c3ccccc32)cc1Cl`, 0.69%.
The same measure, in the same setting: as for `O=c1c2nn(Cc3ccc([N+](=O)[O-])cc3)c(=O)n2ccn1-c1ccccc1`, the figure is -1.5%.
Still for that read-out and setting: as for `Cc1nnc2c(=O)n(CC(=O)Nc3ccc(Br)cc3)c3ccccc3n12`, the figure is 5.5%; as for `COc1ccc(-c2cc3c4nn(CC(=O)Nc5ccc(OC)c(OC)c5)c(=O)n4ccn3n2)cc1`, 2.66%; as for `COC(=O)c1ccc(NC(=O)Cn2nc3c4sc(N5CCCC5)nc4ncn3c2=O)cc1`, -9.22%.
For `COc1ccc(NC(=O)Cn2nc3nc(Nc4ccc(F)cc4)ccn3c2=O)cc1Cl`, the Inhibition is given as -9.75%.
Still for that read-out and setting: as for `Cc1ccccc1CN(c1ccc(Cl)cc1)S(=O)(=O)c1cccn2c(C)nnc12`, the figure is 1.89%; as for `CCCn1c(=O)c2sccc2n2c(=O)n(Cc3ccc(Cl)cc3)nc12`, -6.17%; as for `Cc1cccc(Oc2nccn3c(=O)n(CC(=O)N4CCN(c5ccc(F)cc5)CC4)nc23)c1C`, -6.71%.
Same read-out and setting: in the case of `CCc1ccc(NC(=O)Cn2nc3c(Sc4ccccc4)nccn3c2=O)cc1` it was -4.33%.
Turning to `O=C(Cn1nc2c(SC3CCCCC3)nccn2c1=O)Nc1ccc(Cl)cc1F`, the Inhibition was -2.75%.
Take `Cc1nnc2ccc(S(=O)(=O)N(Cc3cccc(F)c3)c3ccc(F)c(F)c3)cn12`: the Inhibition is -12.6%.
On the same count and under the same terms, as for `CCOC(=O)c1ccc(NC(=O)Cn2nc3c(N4CCOCC4)nccn3c2=O)cc1`, the figure is -3.52%; as for `COc1ccc(CN(c2ccc(F)cc2)S(=O)(=O)c2cccn3cnnc23)cc1F`, -4.31%.
As for `CCOc1ccc(-n2ccn3c(SCC(=O)Nc4ccccc4C(F)(F)F)nnc3c2=O)cc1`, the Inhibition stood at 2.18%.
The same measure, in the same setting: as for `Cc1ccc(Oc2nccn3c(=O)n(CC(=O)N4CCN(c5ccccc5F)CC4)nc23)cc1`, the figure is -0.59%; as for `Cc1ccc(Oc2nccn3c(=O)n(CC(=O)Nc4cccc(Cl)c4)nc23)cc1`, -9.06%; as for `O=C(Cn1nc2c3c4c(sc3ncn2c1=O)CCCC4)N1CCc2ccccc2C1`, 2.08%.
On the same count and under the same terms, in the case of `Cc1ccc(NC(=O)Cn2nc3c(N4CCCC4)nccn3c2=O)cc1Cl` it was -0.46%.
Regarding `O=C(Cn1nc2nc(Nc3ccc(F)cc3)ccn2c1=O)NCC1CCCO1` (centres undefined), the Inhibition was -9.11%.
The same measure, in the same setting: as for `Cc1ccccc1N1CCN(c2nccn3c(=O)n(CC(=O)Nc4cccc(C(C)C)c4)nc23)CC1`, the figure is -9.47%; as for `CCOc1ccccc1CNC(=O)CCc1nnc2ccc(-c3ccccc3)nn12`, -2.56%; as for `CC(C)(C)OC(=O)CN(c1ccc2c(c1)OCCO2)S(=O)(=O)c1ccc2nncn2c1`, -4.04%.
Consider `O=C(CCc1nnc2c(N3CCCCC3)nc3ccccc3n12)NCc1ccc(Br)cc1`, for which the Inhibition is given as -5.93%.
Same read-out and setting: as for `CCc1ccccc1NC(=O)CSc1nnc2c(=O)n(-c3ccccc3)ccn12`, the figure is -0.17%.
The same measure, in the same setting: in the case of `CCc1ccccc1Sc1nccn2c(=O)n(CC(=O)Nc3c(C)cccc3C)nc12` it was 0%.
`Cc1ccc(-c2cc3c4nnc(SCC(=O)Nc5ccccc5Br)n4ccn3n2)cc1`: the Inhibition is given as -3.11%.
Turning to `COc1ccc(C)cc1NC(=O)Cn1nc2cc(C)nc(Nc3ccc(F)cc3)n2c1=O`, the Inhibition is 2.14%.
